Screening results: PubChem, National Center for Advancing Translational Sciences (NCATS)
Sampled rows, rich in hits. Any-hit rate of the full collection: about 21%.
TDP1 cell noCPT – qHTS for Inhibitors of human tyrosyl-DNA phosphodiesterase 1 (TDP1): qHTS in cells in absence of CPT; Potency, µM (series often up to 46.2 µM), for the others: at the top dose activity change, negative = growth inhibition, actives largely listed as inhibitors; DT40 Tdp1-/- hTDP1 cells, no CPT, ATP luminescence, 48 h; hit rate 15% among 420,000; AID 686978, 2013; note: potency is the fitted concentration of half-maximal effect; % is set by controls: 0 for no effect and ±100 for the full control effect; nearly all actives have a fitted effect of over 55% in size
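Readout: luminescence from CellTiter-Glo after 30 min in the dark at RT. Cells: DT40 Tdp1-/- with stable hTDP1, 400/well. Exposure: compounds alone, ≥48 hr, 37 °C.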
D3 ag – qHTS of D3 Dopamine Receptor Agonist: qHTS; AID 652048, 2013; D3R DiscoveRx beta-arrestin cells, luminescence, 90 min; hit rate 0.58% among 410,000; max activation, %; in the data active = max activation above about 30%; note: 0% is about no effect
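Agonist mode: compounds and dopamine controls were applied to plated cells for 90 min at 37 degrees C after an overnight attachment at 1500 cells/well. Luminescent read-out followed 30 - 60 minutes at room temperature with DiscoveRx detection reagent.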
DRD3 antagonist – qHTS of D3 Dopamine Receptor Antagonist: qHTS. D3R cells, DiscoveRx beta-arrestin luminescence, antagonist mode; hits give low values. hit rate 2.5% among 360,000. max response, negative = inhibition, %; in the data active = max response below about -50%; inconclusive = no clear call, values can overlap the other calls; note: % is set by controls: 0 for no effect and ±100 for the full control effect
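Cells expressing the human receptor were seeded at 1500 cells/well, incubated overnight at 37 degrees C in 5% CO2, then exposed to library compounds with dopamine controls for 90 minutes at 37 degrees C before luminescent detection.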
TDP1 cell CPT – qHTS for Inhibitors of human tyrosyl-DNA phosphodiesterase 1 (TDP1): qHTS in cells in presence of CPT. hit rate 12% among 420,000. AID 686979, 2013. Potency, µM (doses to about 46.2 µM), inactives show at the top dose activity change, negative = growth inhibition, most hits filed as inhibitors. chicken DT40 Tdp1-/-;hTDP1 cells + 20 nM CPT, ATP luminescence, 48 h; note: potency is the fitted concentration of half-maximal effect; % is set by controls: 0 for no effect and ±100 for the full control effect; nearly all actives have a fitted effect of over 55% in size
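Cell growth measured by CellTiter-Glo luminescence after a minimum 48 h, 37 C compound exposure with 20 nM CPT in Tdp1-knockout DT40 cells stably expressing hTDP1, seeded 400/well; qHTS titration format.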
ClpP mod – qHTS Assay for Activators of ClpP; ATP-dependent Clp protease proteolytic subunit (Bacillus subtilis (strain 168)), P80244; purified B. subtilis ClpP, FRET peptide cleavage, 20 min; Potency, µM (titrated, usually from 57.5 µM), without a hit: top-dose activity change, negative = active; hit rate 1.9% among 340,000; active = well fitted falling curve with a large enough effect; inconclusive = small, poorly fitted or top-dose-only effect; inactive = no such curve, though single readings can be large or run the other way; note: potency is the fitted concentration of half-maximal effect; the source files actives as falling curves though it sought activators and does not explain the sign; nearly all actives have a fitted effect of over 65% in size
Target sequence (P80244 whole entry, looked up): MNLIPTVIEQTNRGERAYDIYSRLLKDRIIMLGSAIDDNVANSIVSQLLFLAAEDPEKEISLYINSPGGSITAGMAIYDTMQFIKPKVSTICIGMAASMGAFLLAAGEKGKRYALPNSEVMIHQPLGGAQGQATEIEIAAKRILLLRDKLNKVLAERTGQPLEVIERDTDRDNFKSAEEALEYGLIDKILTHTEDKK
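FRET quenching reversal measured ClpP activation: 10 microg/mL B. subtilis ClpP at pH 8 with the FRET-FV decapeptide, read at 430 nm after 320 nm excitation. The 20-min minus 0-min signal was scaled between DMSO/no-enzyme wells and ADEP (5.8 microM final).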
IL-1B inflam inh – qHTS for Inhibitors of Inflammasome Signaling: IL-1-beta AlphaLISA Primary Screen. THP-1 LPS/ATP IL-1B secretion, AlphaLISA, 16 h; hits give low values. activity change, % at 57.5 µM. hit rate 4.7% among 360,000. AID 743279, 2014; in the data active = activity change below about -50%; inconclusive = mostly about -30% to -49%; note: % is set by controls: 0 for no effect and ±100 for the full control effect
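Secreted IL-1B measured by AlphaLISA bead assay after 16 h compound exposure of THP-1 cells; compounds (final up to 57.5 uM) added 1 h before LPS (250 ng/mL) and ATP (1.25 mM) stimulation; lower signal means less secretion.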
Numbers without * were called inactive; i = inactive; ? = inconclusive; . = no result shown. Unless noted, calls come from the whole dose curve; as a rule, active = well fitted inhibition curve with a large enough effect; inconclusive = small, poorly fitted or top-dose-only effect; inactive = flat fitted curve, though single readings scatter.

SMILES | TDP1 cell noCPT | D3 ag | DRD3 antagonist | TDP1 cell CPT | ClpP mod | IL-1B inflam inh
COc1ccccc1C(=O)NC(=S)/C=C1/N(C)c2ccccc2C1(C)C | ? | 1 | -10 | ? | -2% | ?
CCCNC(=O)C1(C)CCN(C(=O)COCc2ccccc2)C1 (stereo not drawn) | 0% | 6 | 10 | -4% | 2% | -56*
COc1ccc(OC)c(S(=O)(=O)NC2CCCCNC2=O)c1 (stereo not drawn) | 0% | -2 | 4 | -5% | -1% | -30
CC[C@]12c3[nH]c4cc(CCC(=O)N(C)C)ccc4c3CCN1C(=O)[C@@H](CC(=O)NCCC1=CCCCC1)C[C@@H]2C(=O)N1CCN(C(=O)c2ccco2)CC1 | -22% | -7 | -9 | 4% | 0% | 3
CNS(=O)(=O)c1cccc(C(=O)OCC(=O)c2c(N)n(C)c(=O)n(C)c2=O)c1 | ? | -2 | -10 | -7% | . | 15
O=C(CC(C(=O)O)n1ccnc1)c1ccc(Cl)cc1 (stereo not drawn) | 7.1µM* | . | . | 7.1µM* | 1% | .
COc1ccc(CCNC(=O)c2nnn(-c3cccc(C)c3)c2N)cc1OC | ? | -9 | -10 | ? | -1% | -9
N=C(N)S/C=C\C(=O)O | 16µM* | . | . | 16µM* | . | .
CCNC(=O)c1cc(NC(=O)COC)cc2nc(-c3ccncc3)n(C)c12 | -15% | . | . | ? | . | .
CCOc1ccc(S(=O)(=O)n2cnc(C)c2)cc1 | -29% | 1 | 3 | ? | -1% | 14
Cc1ccc(-c2cc(C(=O)N/N=C/c3c[nH]c4ccccc34)[nH]n2)cc1 | 2.6µM* | 6 | 14 | 2.3µM* | . | 0
Cc1ccc(Nc2nc(NCC3CC3)nc3ccsc23)c(C)c1 | 5.8µM* | -16 | 0 | 3.7µM* | -7% | ?
CC1CCN(CCCOc2ccc(OCc3ccccc3)cc2)CC1 | ? | 0 | -70* | ? | -1% | -6
CNc1snc(C)c1C(=O)OC(C)C(=O)c1ccc(F)cc1 (stereo not drawn) | 21µM* | 10 | 9 | 18µM* | 0% | -20
CC(C)N1CCN(c2ccc(S(=O)(=O)N3CCOCC3)cn2)CC1 | 16% | -2 | -9 | 0% | -23% | -15
CCOc1ccc(CN2CCCC(CO)(Cc3ccccc3F)C2)cc1 (stereo not drawn) | ? | -26 | ? | ? | -2% | -56*
CCCCCCCCN1C(=O)[C@H](CC(=O)N2CCN(C(=O)OCC)CC2)C[C@@]2(C(=O)OCC)CCCC=C12 | ? | 3 | 0 | 16µM* | 1% | -22
COc1ccccc1NC(=O)CN(c1cc(C)cc(C)c1)S(=O)(=O)c1c(C)[nH]c(=O)[nH]c1=O | -2% | 2 | . | -1% | -1% | .
O=C(CSC1CN(C(c2ccccc2)c2ccccc2)C1)N/N=C/c1ccccc1 | ? | 4 | 0 | 16µM* | . | -23
CCOc1ccccc1NC(=O)COC(=O)Cc1ccc(-c2ccccc2)cc1 | ? | 1 | 46 | 0% | -1% | 1
CCOC(=O)c1c(C)oc2ncnc(Nc3cccc(C(F)(F)F)c3)c12 | 6% | 1 | . | -1% | 1% | .
COc1cc(/C=N/Nc2ccc([N+](=O)[O-])cn2)cc(OC)c1O | ? | 5 | 2 | 1% | . | 79
O=C(O)C(F)=C1c2ccccc2-c2ccccc21 | -12% | -2 | -13 | -16% | 0% | 13
Nc1ncnc2c1ncn2[C@@H]1O[C@H](CNCc2ccccc2)[C@@H](O)[C@H]1O | -20% | -19 | -26 | -27% | 0% | 6
CNS(=O)(=O)c1cccc(C(=O)OCC(=O)/C=C2/N(C)c3ccccc3C2(C)C)c1 | 18µM* | 1 | 18 | 21µM* | -20% | 11
